Measurements taken from PubChem BioAssay AID2783 (National Center for Advancing Translational Sciences (NCATS), 2010).
Records with an inconclusive call do not appear. Active and inactive are the calls of the source. Calls come from the whole dose curve; as a rule, active = well fitted inhibition curve with a large enough effect in the polarisation, with a control signal flat (not every such curve was filed as active); inconclusive = small, poorly fitted or top-dose-only effect, or effect the other way, or a change in a side signal; inactive = no such curve, though single readings can be large or run the other way; the % refers to the polarisation.

Target: Menin (Homo sapiens) (UniProt O00255)
Assay: Confirmation of Inhibitors Targeting the Menin-MLL Interaction in MLL Related Leukemias: Competition With Fluorescein Labeled MLL-derived Peptide

Menin (Homo sapiens), sequence (O00255 whole entry, looked up): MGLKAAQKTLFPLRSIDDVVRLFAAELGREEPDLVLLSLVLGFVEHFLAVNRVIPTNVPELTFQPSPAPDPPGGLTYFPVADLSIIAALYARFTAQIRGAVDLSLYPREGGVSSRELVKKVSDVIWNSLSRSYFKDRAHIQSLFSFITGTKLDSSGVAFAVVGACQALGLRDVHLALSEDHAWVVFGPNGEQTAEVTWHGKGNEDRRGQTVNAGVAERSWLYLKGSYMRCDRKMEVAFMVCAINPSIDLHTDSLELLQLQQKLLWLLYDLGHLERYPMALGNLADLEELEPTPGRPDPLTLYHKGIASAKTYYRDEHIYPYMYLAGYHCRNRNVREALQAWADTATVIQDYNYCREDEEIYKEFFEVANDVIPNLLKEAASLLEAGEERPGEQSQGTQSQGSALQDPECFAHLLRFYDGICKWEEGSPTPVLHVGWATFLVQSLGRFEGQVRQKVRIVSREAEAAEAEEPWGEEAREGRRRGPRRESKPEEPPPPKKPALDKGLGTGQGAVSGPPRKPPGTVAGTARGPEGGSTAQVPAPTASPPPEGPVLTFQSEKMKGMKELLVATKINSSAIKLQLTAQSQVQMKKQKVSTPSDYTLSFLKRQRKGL

Row | SMILES | outcome
1 | CCC(=O)Nc1ccc(-c2cc(-c3ccccc3)nc(-c3ccc(NC(=O)CC)cc3)n2)cc1 | inactive
2 | CC(=O)c1cccc(OCC(O)CNCC2COc3ccccc3O2)c1 (centres undefined) | inactive
3 | O=C(c1cc(F)c(F)cc1Cl)N1CCN(c2ncccn2)CC1 | inactive
4 | CCN(CC)c1nc(-c2ccc(C(=O)NN)cc2)nc(-c2ccc(C(=O)NN)cc2)n1 | inactive
5 | Cc1cc2cc(C(c3nnnn3CC3CCCO3)N3CCCc4ccccc43)c(=O)[nH]c2cc1C (centres undefined) | inactive
6 | COC1=C(Nc2ccccc2)C(=O)c2ccccc2C1=O | inactive
7 | CCOC(=O)N1CCN(C(=O)c2oc3ccc(S(=O)(=O)N(CC)CC)cc3c2C)CC1 | inactive
8 | COc1ccc(CC(=O)Nc2ccc(-c3nnc(-c4ccccc4)o3)cc2)cc1 | inactive
9 | CC(NC(=O)c1cnc2ccccc2n1)c1ccccc1 (centres undefined) | inactive
10 | CCCC(=O)NC(c1ccccc1Cl)c1ccc2cccnc2c1O (centres undefined) | inactive
11 | O=C(CSc1nnnn1-c1ccc(O)cc1)N1N=C(c2ccc3ccccc3c2)CC1c1ccccc1 (centres undefined) | inactive
12 | Cn1ncc2c(N3CCCCC3)nc(NCCCO)nc21 | inactive
13 | Cc1ccc(C2=NN(C(=O)c3ccccc3F)C(c3ccccc3F)C2)cc1 (centres undefined) | inactive
14 | CN1CCN(CC(=O)Nc2ccc(S(=O)(=O)N(C)C)cc2)CC1 | inactive
15 | CC(=O)Nc1ccc(-c2cc3ccccc3o2)cc1 | inactive
16 | COc1cc2c(cc1NC(=S)NC(=O)c1c(OC)cccc1OC)oc1ccccc12 | inactive
17 | Clc1ccc(-c2nnc(-c3ccccc3)nc2-c2c[nH]c3ccccc23)cc1 | inactive

Row | SMILES | outcome
18 | CC(c1ccccc1)c1nnc(NC(=O)Nc2ccccc2F)s1 (centres undefined) | inactive
19 | O=C(Nc1ccc(F)c(Cl)c1)c1cc(-c2ccco2)on1 | inactive
20 | O=C(CSc1nnc(-c2c[nH]c3ccccc23)o1)N1c2ccccc2CCc2ccccc21 | inactive
21 | COc1cc(/C=C2/C(=O)N(c3ccc(Br)cc3)N=C2C)cc(OC)c1OC | inactive
22 | CN1CCN(CC(=O)c2ccccc2F)CC1 | inactive
23 | O=C(Nc1cccn(Cc2c(Cl)cccc2Cl)c1=O)c1c(Cl)cccc1Cl | inactive
24 | Cc1nc2oc3c(NCC4CCCO4)ncnc3c2c2c1COC(C)(C)C2 (centres undefined) | inactive
25 | CN[C@H]1[C@H](O)[C@@H](O[C@@H]2[C@H](O)[C@@H](O[C@H]3OC(CN)=CC[C@H]3N)[C@@H](N)C[C@H]2N)OC[C@@]1(C)O | inactive
26 | CCc1ccc2c(c1)C(NC(C)=O)C(=O)N2CCN1CCOCC1 (centres undefined) | inactive
27 | CCc1nnc(NC(=O)C2(C)COC(c3ccc(OC)cc3)OC2)s1 (centres undefined) | inactive
28 | COc1cccc(NC(=O)N2CCCc3ccccc32)c1 | inactive
29 | CC(CC(=O)Nc1nc2ccccc2[nH]1)n1ccnc1 (centres undefined) | inactive
30 | O=C(Nc1nccs1)C(Br)C(Br)c1ccccc1 (centres undefined) | inactive
31 | NC(=O)c1ccc(NC(=O)c2cncn2-c2ccccc2)cc1 | inactive
32 | Cc1ccccc1-c1n[nH]c(=S)n1C | inactive
33 | CC(=O)c1cccc(NS(=O)(=O)c2ccc(N/C=C\C(=O)c3ccc(F)cc3)cc2)c1 | inactive
34 | COc1ccc(CN2CCC(Cc3ccccc3)CC2)c(C)c1C | inactive
